aSyn UTR act – Activators via SNCA 5'UTR binding, MLPCN | alpha-synuclein 5'UTR reporter, activators screen | activity score, % (tested at 7.5 µM), hits read low | 7.1% of 300,000 active; in the data active = activity score below about -60%
* = called active by the depositor. Not all results are given here.

Results for CC[n+]1c(/C=C/c2ccc(OC(C)=O)c(OC)c2)ccc2ccccc21 ?
aSyn UTR act: -71.8*

How did Cc1ccc2nc(N(CCCN(C)C)C(=O)c3cc(-c4cccs4)nc4ccccc34)sc2c1 do in these assays?
aSyn UTR act: 67.1

Results for COc1ccc(NC(=O)C(=O)c2cn(CC(=O)N3CCCC3)c3ccccc23)cc1 ?
aSyn UTR act: 104.6

What do the screens show for `COc1ccc(-c2nc(CN3CCN(c4cc(C)nc(C)c4)CC3)c(C)o2)c2ccccc12`?
aSyn UTR act: 67.9

Results for Cc1ccc2nc(NC(=O)CN3CCOCC3)sc2c1 ?
aSyn UTR act: -106.7*

Results for CC(=O)c1ccc(S(=O)(=O)N2CCCC2)cc1 ?
aSyn UTR act: -84.1*

Results for C=CCn1cnc2c(nnn2-c2ccc(C)c(C)c2)c1=O ?
aSyn UTR act: -122.4*

How did Cc1ccnc(Nc2nc(-c3ccc(O)c(O)c3)cs2)c1 do in these assays?
aSyn UTR act: -148.3*

Results for CCOC(=O)c1c(C)[nH]c(C(=O)NCc2ccccn2)c1C ?
aSyn UTR act: -158.9*

Results for Cc1cc(C)nc(NC(=O)/C=C/c2ccc3c(c2)OCO3)c1 ?
aSyn UTR act: -206.9*

What do the screens show for `COc1ccc(Cl)cc1Nc1nc(N)c2ccccc2n1`?
aSyn UTR act: -103.3*

What do the screens show for `C/C(CC(=O)Nc1ccc(Cl)cc1C(F)(F)F)=N\NC(=O)c1ccccn1`?
aSyn UTR act: -127.0*

Results for COc1cccc(NC(=O)CCC(=O)Nc2ccc3nc(N4CCOCC4)cc(C)c3c2)c1 ?
aSyn UTR act: -148.9*

How did COc1ccc(CCNCC(O)Cn2c3ccccc3c3ccccc32)cc1OC (stereo not given) do in these assays?
aSyn UTR act: 119.7

How did Cc1ccccc1-c1cc2nc(C)c(C)c(=O)n2[nH]1 do in these assays?
aSyn UTR act: -100.8*

Results for CCOc1ccc(NC(=S)NCCCn2ccnc2)cc1 ?
aSyn UTR act: -76.7*

How did CC1(C)CN=C(N(Cc2ccccc2)C(=O)Nc2ccccc2)S1 do in these assays?
aSyn UTR act: -153.9*

Results for CS(=O)(=O)Oc1ccc2c(c1)O/C(=C\C=C\c1ccccc1)C2=O ?
aSyn UTR act: -80.8*

How did Cc1ccc(NC(=O)c2c(C)nn(-c3ccccc3)c2Cl)cc1 do in these assays?
aSyn UTR act: -81.4*

Results for O=C(Nc1ccc(Cl)c(Cl)c1)N1CCCCCC1 ?
aSyn UTR act: -140.2*

Results for Cc1cc(C)cc(C(=O)NC(=S)Nc2ccc3c(c2)OCCO3)c1 ?
aSyn UTR act: -218.7*

Results for CCOC(=O)c1sc(NC(=O)Nc2ccccc2Cl)cc1C ?
aSyn UTR act: -94.9*

What do the screens show for `COc1cn(-c2ccccc2)nc1C(=O)Nc1ccc(C)cc1`?
aSyn UTR act: -90.1*

How did COc1ccc(-c2csc(Nc3ccc(S(N)(=O)=O)cc3)n2)cc1OC do in these assays?
aSyn UTR act: 61.7

Results for O=C(NCCCCCCNC(=O)c1ccc(Br)s1)c1ccc(Br)s1 ?
aSyn UTR act: -108.3*

How did Clc1ccc(CONc2ncnc3nonc23)c(Cl)c1 do in these assays?
aSyn UTR act: -124.1*

How did Cc1cc(N2CCN(c3ccccc3F)CC2)nc2cc(O)ccc12 do in these assays?
aSyn UTR act: -63.7*

How did COC(=O)c1ccc(/C(O)=C(\C#N)c2nc3ccccc3s2)cc1 do in these assays?
aSyn UTR act: -149.9*

What do the screens show for `COc1ccc(Nc2cc(C)c3ccc(O)cc3n2)cc1`?
aSyn UTR act: -138.5*

How did COCCCNC(=S)NNC(=S)Nc1ccc(F)cc1F do in these assays?
aSyn UTR act: -105.9*

How did Cc1[nH]c(C)c(C(=O)/C=C/c2ccc([N+](=O)[O-])cc2)c1C do in these assays?
aSyn UTR act: -232.0*

How did CNC(=O)c1cc2c(ccc3ccccc32)o1 do in these assays?
aSyn UTR act: -60.5*

How did N/C(=N\OC(=O)c1ccc(Cl)cc1)c1cccnc1 do in these assays?
aSyn UTR act: -186.8*

Results for Cc1ccc(NC(=O)CSc2ncc(-c3ccccc3)n2C(=O)c2ccccc2)cc1 ?
aSyn UTR act: -64.3*

What do the screens show for `N#C/C(=C\c1ccc(OCc2ccc(F)cc2)cc1)C(=O)Nc1cccc(C(=O)O)c1`?
aSyn UTR act: -107.6*

What do the screens show for `COc1ccc(Cl)cc1NC(=O)c1cc(-c2ccccc2O)n[nH]1`?
aSyn UTR act: -118.0*

How did S=C(Nc1ccc(Br)cc1Cl)N1CCCC1 do in these assays?
aSyn UTR act: -90.7*

Results for CC(=O)/C=C(\C)Nc1c(C)n(C)n(-c2ccccc2)c1=O ?
aSyn UTR act: -81.7*

Results for CCOc1ccc(N2Cc3ccccc3C2)cc1 ?
aSyn UTR act: -119.9*

How did CC(=O)c1sc(N/N=C\c2ccccc2O)nc1C do in these assays?
aSyn UTR act: -188.0*

Results for Clc1ccc(/C(Cc2nc3ccccc3[nH]2)=N\Nc2ccccc2)cc1 ?
aSyn UTR act: -115.1*

Results for CCC(C)(C)NC(=S)Nc1ccc(-c2nc3ccc(C)cc3s2)cc1 ?
aSyn UTR act: -78.5*

How did Cc1ccc(NC(=O)NC2=NN(c3ccccc3)C(=O)/C2=C2/CCCN2C)cc1 do in these assays?
aSyn UTR act: -62.7*

How did O=C(NCC(=O)N1CCCCCC1)c1ccc(Cl)cc1 do in these assays?
aSyn UTR act: -65.4*
